MITF act: activators of MITF-driven TRPM1 promoter activity in SK-MEL-5 cells; SK-MEL-5 TRPM1-promoter luciferase, 24 h; % of positive control, neutral wells = 0; activation, % at 12.5 µM; hit rate 0.75% among 300,000;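 active = mean activation of at least 80% with every replicate also reaching 80%; inconclusive = mean reaches 80% but some replicate falls short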
HSF1 activator: increases HSF-1 driven luciferase reporter signal. NIH3T3-HGL HSF-1 luciferase reporter, MG132, 8 h; 100% = twice DMSO control signal. activation, % at 9 µM. hit rate 1.7% among 300,000. AID 504408;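 active = mean replicate activation of at least 50% with a set share of replicates each reaching 50%; inconclusive = only one of those two conditions met; inactive = mean below 50% and too few replicates reaching it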
esBAF inh: SWI/SNF esBAF complex inhibition; reporter increase, % at 12.5 µM; mouse ES cells, Bmi1-luciferase knock-in reporter, 24 h; 100% = twice the neutral-well signal; hit rate 2% among 350,000; in the data active = activation above about 40%; inconclusive = no clear call, values can overlap the other calls;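 also: a rise in the Bmi1 reporter signal indicates esBAF inhibition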
SMARCA2 act: SMARCA2 function activation, primary screen; MG213 cells, MMTV-luciferase reporter, dexamethasone, overnight; activation, % at 9.1 µM; hit rate 1% among 370,000; in the data active = activation above about 7.8%
Wnt act: activates Wnt/beta-catenin signaling in a reporter cell assay; activator, plate reader; AID 743398; activation, % at 9.35 µM; hit rate 1.2% among 300,000; in the data active = activation above about 30%, passing the limit was not always enough; inconclusive = no clear call, values can overlap the other calls
HSF1 inh: HSF1 inhibition; NIH3T3-HGL HSE-luciferase, MG132-induced, luminescence 8 h; stronger effect = lower value; AID 2098; activity change, negative = inhibition, % at 7.5 µM (by protocol); hit rate 0.77% among 300,000;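 active = more than half of replicate wells show activity change below -50%, luminescence cut by over half; inconclusive = some wells, but at most half, below -50%; inactive = no replicate well below -50%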;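 also: luciferase reports HSF-1 transcriptional activity via heat shock element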
SMARCA2 act conf: SMARCA2 activation, confirmation screen; shares compounds with SMARCA2 act; MG213 cells, MMTV-luciferase with dexamethasone, luminescence, overnight; MG213 cells expressing E1A, Rb sequestered; DMSO wells 0%, reference activator 100%; activation, % at 9.1 µM; hit rate 30% among 3,500;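 active = activation above its plate's cutoff, the mean activation of tested wells plus 3 SD, cut at about 7.9% in these data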
GAL4-VP16 Luc: GAL4-VP16 reporter activation counter-screen. shares compounds with SMARCA2 act. HEK293 GAL4-VP16 pG5luc reporter, luciferase luminescence; scaled: DMSO wells 0%, SAHA wells 100%. activation, % at 9.1 µM. hit rate 41% among 3,500. AID 686939;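 active = activation above the solvent-only control well mean plus 3 SD, averaged across control plates, cut at about 5.2% in these data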
Large screens that a line does not name were inactive (follow-up assays come after a bar, where shown). Shown are actives, neighbours in structure and some others; about 4.3% of the full set was active somewhere.

O=C(c1noc2c1CCc1ccccc1-2)N1CCOCC1	SMARCA2 act 9.3 | SMARCA2 act conf 9.6 | GAL4-VP16 Luc inactive
CC(C)CSC1=NSC2=NC(=O)/C(=C\c3cccs3)C(=N)N12	SMARCA2 act 9.5 (no result: esBAF inh) | SMARCA2 act conf inactive | GAL4-VP16 Luc 5.3
CC(Sc1nc(NC(C)(C)C)nc(N(C)C)n1)C(=O)Nc1ccccc1 (stereo unspecified)	none
CCc1ccccc1NC(=O)C1CCCN1S(=O)(=O)c1ccc2c(c1)n(C)c(=O)c(=O)n2C (stereo unspecified)	SMARCA2 act 8.0 | SMARCA2 act conf inactive | GAL4-VP16 Luc inactive
COC(=O)C[C@@H]1CC[C@H]2[C@H](COc3ccc(NC(=O)Nc4ccc(C)cc4)cc3C(=O)N2C)O1	none (no result: MITF act, HSF1 activator, SMARCA2 act, Wnt act, HSF1 inh)
C/C=C/c1ccc([C@@H]2[C@@H](CN(CC)C(=O)CN(C)C)N(C(C)=O)[C@H]2CO)cc1	none (no result: MITF act, HSF1 activator, SMARCA2 act, Wnt act, HSF1 inh)
CN1CCN(c2ccc(NC(=O)c3ccc(-c4ccc(Cl)cc4)o3)cc2)CC1	SMARCA2 act 9.1 | SMARCA2 act conf inactive | GAL4-VP16 Luc inactive
Cc1ccc(O)c(NC(=O)c2cc(-c3cccs3)on2)c1	MITF act 122, HSF1 activator 75, esBAF inh 52, SMARCA2 act 13 | SMARCA2 act conf 21 | GAL4-VP16 Luc 6.8
CC(O)CNc1nc2c(c(=O)n(Cc3ccccc3)c(=O)n2C)n1C (stereo unspecified)	SMARCA2 act 9.7 | SMARCA2 act conf inactive | GAL4-VP16 Luc inactive
CNC(=O)/C(C#N)=C\c1ccc(CNS(=O)(=O)c2ccccc2)o1	none (no result: esBAF inh, Wnt act)
C[C@H]1CN([C@@H](C)CO)C(=O)c2cccc(NC(=O)Nc3ccccc3)c2O[C@@H]1CN(C)CC1CC1	none (no result: MITF act, HSF1 activator, SMARCA2 act, Wnt act, HSF1 inh)
Cn1cccc1C(=O)NCC1COc2ccccc2O1 (stereo unspecified)	MITF act 88, esBAF inh 55, SMARCA2 act 11, Wnt act inconclusive (no result: HSF1 activator, HSF1 inh) | SMARCA2 act conf 10 | GAL4-VP16 Luc 7.1
CCc1nc(C)cc2c1sc1ccccc12	SMARCA2 act 10.0 (no result: MITF act, esBAF inh) | SMARCA2 act conf 11 | GAL4-VP16 Luc inactive
Cc1ccc(S(=O)(=O)Nc2ccc3c(c2)C(=O)N([C@H](C)CO)C[C@@H](C)[C@H](CN(C)C(=O)Nc2ccc(F)cc2)O3)cc1	none (no result: MITF act, HSF1 activator, SMARCA2 act, Wnt act, HSF1 inh)
Cc1cc(C(=O)N2CCC2(C)C(=O)NS(=O)(=O)c2cccc(Cl)c2)nn1C (stereo unspecified)	SMARCA2 act 8.1 (no result: MITF act, HSF1 activator, HSF1 inh) | SMARCA2 act conf inactive | GAL4-VP16 Luc inactive
Cc1cc(N=Nc2c(O)c3ccccc3[nH]c2=O)ccc1N=Nc1ccc(C(=O)N(C)C)cc1	none
CCOc1ccc(-c2nnc(-c3cccs3)o2)cc1OCC	none (no result: MITF act, Wnt act)
COc1cccc(S(=O)(=O)N(C)C[C@@H]2OCc3ccccc3-c3ccccc3C(=O)N([C@H](C)CO)C[C@H]2C)c1	none (no result: MITF act, HSF1 activator, SMARCA2 act, Wnt act, HSF1 inh)
CCOc1ccc(NC(=O)Nc2cccc(C(=O)O)c2)cc1	SMARCA2 act 11, HSF1 inh -72 | SMARCA2 act conf inactive | GAL4-VP16 Luc 9.3
CCCC(=O)Nc1ccc2c(c1)OC[C@@H](C)N(Cc1ccc(F)cc1)C[C@@H](C)[C@@H](OC)CN(C)C2=O	none (no result: MITF act, HSF1 activator, SMARCA2 act, Wnt act, HSF1 inh)
CO[C@@H]1CN(C)C(=O)c2cc(NS(C)(=O)=O)ccc2OC[C@@H](C)N(CCC(F)(F)F)C[C@@H]1C	none (no result: MITF act, HSF1 activator, SMARCA2 act, Wnt act, HSF1 inh)

Source: PubChem (several laboratories)
